Reference: PubChem BioAssay
Activity calls are given as the source filed them.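 Rule for the calls, unless noted: active = visual image review flags a hit and inhibition of aggregation exceeds 20%; inconclusive = visual hit but inhibition at or below 20%; inactive = no hit on visual image review.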

Key:
[1] = inhibitors of TNFa-induced NFkB p65 translocation, primary screen, imaging, HUVEC, MLSMR starter and 10KST1 sets (AID 438;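 active = inhibition above 20% together with a positive visual image hit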;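 note: compound added about 3h40 before a 20 min TNFalpha stimulation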;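 for inhibition: signal is the nuclear over cytoplasmic p65 intensity ratio per well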); details: HUVEC TNFa-induced p65 nuclear translocation; cell count: measured here: nuclei count (cytotoxicity indicator), at 2.08 µM; inhibition: at 2 µM, stronger effect = higher value, 0% TNFa-plus-vehicle, 100% no-TNFa wells
[2] = inhibitors of mutant huntingtin aggregation, primary screen, imaging, exon1htt(103Q)mCFP cells, high-content imaging (AID 483); details: exon1htt(103Q)mCFP cell line, aggregate imaging, at 2 µM; inhibition of aggregation: stronger effect = higher value; nuclei count: measured here: cell count, toxicity;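 note: compound exposure lasted 3 days before fixation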;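 for nuclei count: percent of the per-plate median nuclei count of sample wells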
[3] = inhibitors of E-selectin induction by TNFa, primary screen, imaging, HUVEC, immunofluorescence, MLSMR starter and 10KST1 sets (AID 487;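 active = visually confirmed hit in the image check and inhibition above 20%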;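 for inhibition: signal is fraction of cell area covered by stained E-selectin grains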;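 for nuclei count: 100% = median nuclei count of all wells on the same plate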); details: HUVEC TNFalpha-induced E-selectin immunofluorescence imaging, at 2 µM; inhibition: stronger effect = higher value; nuclei count: measured here: cell number, toxicity
[4] = DUSP6 inhibitors restoring Erk phosphorylation by chemical complementation, primary imaging in DUSP6-transfected HeLa (AID 609;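 active = compounds giving at least 50% inhibition in the cell-based MKP-3 phosphatase rescue imaging test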;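 for inhibition: phospho-Erk level distribution per well compared with pooled transfected vehicle control wells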); details: HeLa MKP-3 transfected, phospho-Erk imaging KS statistic, at 10 µM, cells stimulated with TPA for 15 min
[5] = target: Dual specificity protein phosphatase 6 (Homo sapiens) (UniProt Q16828); test: as above; details: HeLa MKP-3 transfected, phospho-Erk imaging KS statistic; at 10 µM; stronger effect = higher value; cells stimulated with TPA for 15 min
Chain of Dual specificity protein phosphatase 6 (Homo sapiens) (Q16828 whole entry, looked up): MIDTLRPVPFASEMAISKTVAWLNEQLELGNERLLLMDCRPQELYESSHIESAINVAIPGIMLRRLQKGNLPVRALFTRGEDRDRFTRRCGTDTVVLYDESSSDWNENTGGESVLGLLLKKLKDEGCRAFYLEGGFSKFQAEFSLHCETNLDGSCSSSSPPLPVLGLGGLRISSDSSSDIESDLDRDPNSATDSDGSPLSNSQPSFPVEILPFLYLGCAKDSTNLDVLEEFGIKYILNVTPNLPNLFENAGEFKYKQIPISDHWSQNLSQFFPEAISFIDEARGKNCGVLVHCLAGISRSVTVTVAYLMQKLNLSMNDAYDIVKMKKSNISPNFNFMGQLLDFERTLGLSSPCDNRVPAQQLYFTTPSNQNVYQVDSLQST

[6] = target: Voltage-gated potassium channel subunit beta-2 (Rattus norvegicus) (UniProt P62483); test: KvBeta enzyme negative modulators, primary screen, biochemical, NADPH fluorescence (AID 622;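 active = fluorescence slope higher than the sample average by over 3 SD, cut at about -0.22 in these data, passing the limit was not always enough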;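 note: slope of raw intensity against log time taken from 70 to 1610 s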); details: recombinant KvBeta, 4-cyanobenzaldehyde reduction, at 10 µM, stronger effect = higher value
Chain of Voltage-gated potassium channel subunit beta-2 (Rattus norvegicus) (P62483 whole entry, looked up): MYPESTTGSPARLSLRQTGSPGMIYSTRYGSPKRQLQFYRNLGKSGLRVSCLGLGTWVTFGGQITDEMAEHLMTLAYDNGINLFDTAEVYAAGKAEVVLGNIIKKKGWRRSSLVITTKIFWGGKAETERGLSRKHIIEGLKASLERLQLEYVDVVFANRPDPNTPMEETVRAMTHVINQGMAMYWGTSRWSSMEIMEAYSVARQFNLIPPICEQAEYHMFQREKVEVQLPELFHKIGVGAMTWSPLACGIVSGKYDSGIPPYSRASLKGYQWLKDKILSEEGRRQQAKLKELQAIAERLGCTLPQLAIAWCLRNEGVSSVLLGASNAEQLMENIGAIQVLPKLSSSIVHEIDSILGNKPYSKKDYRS

[7] = target: Voltage-gated potassium channel subunit beta-2 (Rattus norvegicus) (UniProt P62483); test: KvBeta positive modulators, primary screen, biochemical, NADPH fluorescence (AID 623;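 active = NADPH fluorescence slope more negative than the mean of all samples by about 3 SD, 99.7% confidence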;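 note: fluorescence intensity change per second fitted from 20 to 320 s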); details: Recombinant KvBeta, NADPH fluorescence decrease slope, 10 min; at 10 µM; stronger effect = lower value
[8] = target: Alpha-2C adrenergic receptor (Homo sapiens) (UniProt P18825); test: modulators of alpha2C/GIRK thallium flux, primary screen, cell-based, HEK293 alpha2C/GIRK1/2 (AID 624;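 active = fluorescence slope after compound addition differing from the mean of all screened samples at 99.7% confidence, in either direction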;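 note: slope of fluorescence ratio to pre-addition baseline per second over 15 to 24 s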); details: thallium flux BTC fluorescence, at 10 µM, actives lie on both sides
Chain of Alpha-2C adrenergic receptor (Homo sapiens) (P18825 whole entry, looked up): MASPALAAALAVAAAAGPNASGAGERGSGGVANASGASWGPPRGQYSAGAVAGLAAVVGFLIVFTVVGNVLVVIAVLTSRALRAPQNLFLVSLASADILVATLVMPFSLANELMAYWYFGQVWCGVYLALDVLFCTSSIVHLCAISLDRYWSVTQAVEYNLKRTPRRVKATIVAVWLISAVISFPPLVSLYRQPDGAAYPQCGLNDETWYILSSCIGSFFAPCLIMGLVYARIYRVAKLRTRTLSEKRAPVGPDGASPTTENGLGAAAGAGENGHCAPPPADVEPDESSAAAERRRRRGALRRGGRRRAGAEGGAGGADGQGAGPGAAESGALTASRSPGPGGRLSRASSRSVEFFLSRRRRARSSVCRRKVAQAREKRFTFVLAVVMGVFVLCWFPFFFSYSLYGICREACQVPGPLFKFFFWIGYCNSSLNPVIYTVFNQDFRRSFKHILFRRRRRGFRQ

[9] = inhibitors of larval lipid processing in zebrafish, primary screen, whole organism, PED6 fluorescence, gall bladder and intestine (AID 686;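 active = a full or partial loss of lipid-probe fluorescence in the fish gall bladder, intestine or both, judged by eye; inactive = no fluorescence loss, or compound toxic to the fish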;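 note: larvae 5 to 7 days old with five fish per well; signal comes from phospholipase A2 cleavage of quenched PED6 carried via bile; overnight exposure to compound and PED6 before scoring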); details: Zebrafish larvae PED6 lipid processing, fluorescence scoring; screened at 20 µM (by protocol)
[10] = inhibitors of Chlamydomonas gravitaxis, primary screen, whole organism, Chlamydomonas reinhardtii, WT vs cilia-less mutant, absorbance, 96-well (AID 463189;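 active = inhibition at or above 50% relative to wild type and mutant plate controls; inactive = inhibition below 50%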;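 note: 0% = wild type cc124 cells in DMSO and 100% = ciliumless bld1 mutant cells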); details: OD600 absorbance, 2 days, at 10 µM, stronger effect = higher value
[11] = inhibitors of Sendai virus-induced IRF3 signaling, primary screen, TLR/RLR signaling modifier project, cell-based, Sendai virus stimulus, luciferase, 10K MLSCN set (AID 602276;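 active = inhibition at or above 50% at 10 µM; inactive = inhibition below 50%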;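 note: firefly luciferase from ISG56 promoter only with Renilla not read in this screen; 0% = Sendai virus plus DMSO and 100% = medium plus DMSO without virus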); details: HEK293 RL24 IRF3 luciferase reporter, at 10 µM, stronger effect = higher value
[12] = inhibitors of poly I:C-induced TLR3 signaling, primary screen, cell-based, poly I:C stimulus, luciferase, 10K MLSCN set (AID 602277;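 active = inhibition of the reporter signal at or above 50%; inactive = inhibition below 50%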); details: HEK293-TLR3 RL24 IRF3 luciferase reporter, at 10 µM, stronger effect = higher value
[13] = measured here: cell density z-score
[14] = measured here: nuclear c-Myc green intensity z-score
[15] = measured here: nuclear pErk red intensity z-score, stronger effect = higher value

SMILES | cell count [1] | inhibition [1] | inhibition of aggregation [2] | nuclei count [2] [%] | inhibition [3] | nuclei count [3] [%] | z-score [4, 13] | z-score [4, 14] | z-score [4, 15] | inhibition [5] | fluorescence slope [6] | NADPH fluorescence slope [7] | slope [8] | outcome [9] | inhibition [10] | inhibition [11] | inhibition [12]
CC(COc1ccccc1)NC(C)C(O)c1ccc(O)cc1 (stereo not given) | 534 | -7.4% (inactive) | -13.1% (inactive) | 100 | -135% (inactive) | 121 | -1.06 | -0.532 | 0.827 | -12.3% (inactive) | -0.54 (inactive) | 4.6e-06 (inactive) | 0.00639 (inactive) | inactive | -3.83% (inactive) | -5.16% (inactive) | -30% (inactive)
CC1=C(c2ccc(Cl)cc2)[N+](=O)C(C)(C)N1[O-] | 523 | -5.6% (inactive) | 8.9% (inactive) | 94.8 | -69.5% (inactive) | 124 | 0.834 | -1.84 | 0.735 | 6.04% (inactive) | -0.408 (inactive) | -7.3e-06 (inactive) | 0.00633 (inactive) | inactive | 21.6% (inactive) | -0.683% (inactive) | 15.7% (inactive)
COc1ccc(Nc2nc(Nc3ccc(OC)cc3)nc(-n3[nH]c(=O)c(C)c3C)n2)cc1 | 656 | -10.8% (inactive) | 0.5% (inactive) | 124 | -17.7% (inactive) | 122 | -0.0693 | 1.31 | 0.0692 | 13.9% (inactive) | -0.474 (inactive) | -5.6e-05 (inactive) | 0.00543 (inactive) | inactive | 2.29% (inactive) | 22.1% (inactive) | 8.22% (inactive)
Fc1ccccc1-c1nc(NCCCN2CCOCC2)c2ccccc2n1 | 480 | -0.7% (inactive) | -2.8% (inactive) | 108 | -89.4% (inactive) | 130 | 0.781 | -1.18 | -0.632 | 27.5% (inactive) | -0.448 (inactive) | -1.9e-05 (inactive) | 0.00649 (inactive) | inactive | 7.49% (inactive) | -10.9% (inactive) | -2.43% (inactive)
CCN(CC)S(=O)(=O)c1cccc2c(N(C)C)cccc12 | 503 | -2.1% (inactive) | 14.8% (inactive) | 95.3 | -84.9% (inactive) | 128 | 0.324 | -0.162 | 1.65 | 0.671% (inactive) | -0.177 (active) | -1.3e-05 (inactive) | 0.00311 (inactive) | inactive | 25.1% (inactive) | -4.35% (inactive) | -4.09% (inactive)
CCCC(=O)O[C@]1(C(=O)COC(C)=O)CC[C@H]2[C@@H]3C[C@H](F)C4=CC(=O)C=C[C@]4(C)[C@@]3(F)[C@@H](O)C[C@@]21C | 642 | -9.3% (inactive) | -34.4% (inactive) | 61.6 | -95.2% (inactive) | 136 | -0.0756 | -0.093 | 0.355 | -0.493% (inactive) | -0.5 (inactive) | -5.5e-05 (inactive) | 0.00445 (inactive) | inactive | 9.17% (inactive) | 15.9% (inactive) | 48.2% (inactive)
CC(C)C1Cc2c(C#N)c(N)sc(=S)c2CO1 (stereo not given) | 487 | 4.7% (inactive) | 2.2% (inactive) | 102 | -98.3% (inactive) | 146 | 1.33 | -0.895 | 0.775 | 14% (inactive) | -0.291 (inactive) | 1.2e-05 (inactive) | 0.0021 (inactive) | inactive | 27.2% (inactive) | -3.04% (inactive) | 12.1% (inactive)
NS(=O)(=O)c1ccc(C(=O)O)cc1 | 662 | -3.9% (inactive) | 7.9% (inactive) | 106 | -60.6% (inactive) | 124 | 1.84 | -0.0127 | -1.63 | 31.1% (inactive) | -0.499 (inactive) | 3.5e-06 (inactive) | 0.00388 (inactive) | inactive | 24.6% (inactive) | -11.5% (inactive) | -18% (inactive)
c1cncc(-c2nnc3sc(-c4ccco4)nn23)c1 | 535 | 0.4% (inactive) | 3.4% (inactive) | 94.2 | -81.8% (inactive) | 105 | 0.315 | -1.33 | 1.09 | -2.47% (inactive) | -0.476 (inactive) | -8.1e-06 (inactive) | 0.00677 (inactive) | inactive | 1.41% (inactive) | 13.2% (inactive) | -2.28% (inactive)
CCCN(CCC)S(=O)(=O)c1ccc(C(=O)O)cc1 | 623 | -9.8% (inactive) | 6.1% (inactive) | 108 | -101% (inactive) | 118 | 0.315 | 0.261 | 0.309 | -2.46% (inactive) | -0.448 (inactive) | 3.2e-06 (inactive) | 0.00488 (inactive) | inactive | -3.99% (inactive) | 0.7% (inactive) | 13.7% (inactive)
